The record followed here is ChEMBL document CHEMBL1201862, “PubChem BioAssay data set” (2004).

Molecules are shown by their SMILES. About 2,100 (0.53%) of roughly 400,000 compounds were called active. Not shown: some 14% with an inconclusive outcome. No rule for the calls is given here. Many of the other results were omitted from the sample, so actives are more common in it than they were.

The target in this test is Ataxin-2 (Homo sapiens) (UniProt Q99700). Description: qHTS for Inhibitors of ATXN expression. Type of test: functional. Background: In qHTS, concentration-response curves come from the screen itself.
Ataxin-2 (Homo sapiens), sequence (Q99700 whole entry): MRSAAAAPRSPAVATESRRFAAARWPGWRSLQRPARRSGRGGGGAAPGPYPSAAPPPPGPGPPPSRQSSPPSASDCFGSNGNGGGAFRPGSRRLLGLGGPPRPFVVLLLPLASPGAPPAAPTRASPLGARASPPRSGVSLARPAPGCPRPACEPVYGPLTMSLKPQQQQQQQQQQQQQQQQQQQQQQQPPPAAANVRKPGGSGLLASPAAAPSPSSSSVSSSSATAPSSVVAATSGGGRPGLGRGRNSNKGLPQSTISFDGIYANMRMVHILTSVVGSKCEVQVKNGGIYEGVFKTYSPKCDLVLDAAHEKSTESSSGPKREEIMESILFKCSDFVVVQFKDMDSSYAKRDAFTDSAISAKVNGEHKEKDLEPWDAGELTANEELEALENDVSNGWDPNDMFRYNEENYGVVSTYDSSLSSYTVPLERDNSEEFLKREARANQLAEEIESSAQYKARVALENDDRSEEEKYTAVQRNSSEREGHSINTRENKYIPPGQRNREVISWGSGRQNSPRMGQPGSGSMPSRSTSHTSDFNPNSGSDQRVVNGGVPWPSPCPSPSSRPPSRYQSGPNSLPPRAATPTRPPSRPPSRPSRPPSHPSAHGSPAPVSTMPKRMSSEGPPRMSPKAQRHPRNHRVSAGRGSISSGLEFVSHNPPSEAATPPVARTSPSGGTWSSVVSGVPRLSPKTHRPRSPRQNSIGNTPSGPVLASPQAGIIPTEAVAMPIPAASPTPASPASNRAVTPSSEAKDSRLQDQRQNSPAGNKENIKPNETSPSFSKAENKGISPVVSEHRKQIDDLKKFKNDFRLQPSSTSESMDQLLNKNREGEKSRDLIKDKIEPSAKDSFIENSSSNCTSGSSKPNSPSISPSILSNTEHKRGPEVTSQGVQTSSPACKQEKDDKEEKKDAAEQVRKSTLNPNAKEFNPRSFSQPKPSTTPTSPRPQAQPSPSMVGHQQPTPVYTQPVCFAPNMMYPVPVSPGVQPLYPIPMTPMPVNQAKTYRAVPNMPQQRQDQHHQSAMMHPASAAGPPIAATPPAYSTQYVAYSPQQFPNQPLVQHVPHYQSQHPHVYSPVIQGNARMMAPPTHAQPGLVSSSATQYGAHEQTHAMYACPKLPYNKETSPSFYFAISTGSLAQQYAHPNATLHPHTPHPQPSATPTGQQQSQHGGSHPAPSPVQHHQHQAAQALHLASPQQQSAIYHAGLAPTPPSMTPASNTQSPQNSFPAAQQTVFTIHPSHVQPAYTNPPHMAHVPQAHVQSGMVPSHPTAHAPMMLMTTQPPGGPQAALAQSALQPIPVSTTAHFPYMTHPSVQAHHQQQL
On to `O=C(NCc1ccc(F)cc1)c1cccc2c1C(=O)c1ccc(N3CCC(Cc4ccccc4)CC3)cc1S2(=O)=O`, for which the Potency result was “inactive”.
Under `O=C(NCc1ccc2c(c1)OCO2)c1cccnc1Cl` stands “inactive”.
Under `Cc1ccccc1NC(=O)CN1C(=O)S/C(=C\c2ccc(-c3cc(C(=O)O)ccc3C)o2)C1=O` stands “inactive”.
For `Cc1cc(N2CCOCC2)n2ncc(-c3ccccc3Cl)c2n1` the value was “inactive”.
For the compound `Cc1ccc(-n2nnc3c(=O)n(CC(=O)N4CCOCC4)cnc32)cc1`, the Potency entry is “inactive”.
For `CCc1ccc(C2c3c(-c4cc(C)ccc4O)n[nH]c3C(=O)N2Cc2cccnc2)cc1` (stereo not drawn), the Potency was 39.8 µM (active).
Under `Cc1ccc(C(=O)O)cc1-c1ccc(/C=C2\SC(=O)N(CC(=O)Nc3ccc4c(c3)OCO4)C2=O)o1` stands “inactive”; under `Cc1ccc(N2C(=O)c3[nH]nc(-c4ccc(Cl)cc4)c3C2c2ccc(F)cc2)cc1` (stereo not drawn), 39.8 µM (active).
`COc1cccc(C2C=C(c3ccc(Br)s3)Nc3ncnn32)c1OC` (stereo not drawn): the Potency entry is “inactive”.
Regarding `C=C1C(=O)[C@]23C[C@H]1CC[C@H]2[C@]1(C)[C@@H](OC(C)=O)CC[C@@](C)(C(=O)O)[C@H]1C[C@@H]3O`, the Potency is 11.2 µM (active).
For the compound `Cc1cc(C(=O)N/N=C/c2cn(C)nc2C)c2ccccc2n1`, the Potency entry is “inactive”.
Regarding `C=CCNC(=O)C(C#N)c1nc2ccccc2nc1N1CCCCCC1` (stereo not drawn), the Potency entry was “inactive”.
In the case of `O=C(Nc1cccc2c1C(=O)NC2=O)c1ccccc1[N+](=O)[O-]`, the Potency entry is “inactive”.
As for `COc1ccc(C(NC(=O)C2CCN(CCOc3ccc(Cl)cc3Cl)CC2)c2ccccc2C)cn1` (stereo not drawn), the Potency was 31.6 µM (active).
For `CCC1C/C(=C\c2cccnc2)C(=O)/C(=C/c2cccnc2)C1` (stereo not drawn) the value was 14.1 µM (active); for `O=C(/C=C/c1cccnc1)c1cccc(O)c1`, 26.7 µM (active).
For `CCOC(=O)c1s/c(=N\C(=O)/C=C/c2cccs2)n(C)c1C` the value was “inactive”; for `CCC(C(=O)NCCc1ccccc1)c1ccccc1` (stereo not drawn), “inactive”.
For `O=C1C=CC(=O)N1c1ccc(OC(F)F)cc1` the value was 39.8 µM (active); for `COc1ccc(C(=O)c2[nH]c(N)c(C(=O)NCCc3c[nH]c4ccccc34)c2-c2ccccc2Br)cc1`, 31.6 µM (active).
In the case of `COc1cc(NC(=O)c2sc3ncn(CC(=O)N4CCC(C)CC4)c(=O)c3c2C)cc(OC)c1OC`, the Potency entry was “inactive”.
For `N#C/C(=C\c1c(N2CCOCC2)nc2ccccn2c1=O)C(=O)NC1CCS(=O)(=O)C1` (stereo not drawn) the value was “inactive”; for `O=C(CN(CCc1ccccc1)C(=O)c1csnn1)NCc1ccc(F)cc1`, “inactive”; for `COCCCn1c(=O)/c(=C\c2ccc(OC(F)F)c(OC)c2)s/c1=C(/C#N)C(N)=O`, “inactive”.
Turning to `COCCCNC(=O)/C(C#N)=C/c1c(N2CCN(C)CC2)nc2ccccn2c1=O`, the Potency result is “inactive”.
For `COc1ccc(S(=O)(=O)N(C)C)cc1NC(=O)CCNC(=O)c1ccco1` the value was “inactive”; for `OC(CNc1ccccc1)Cn1ccc2ccccc21` (stereo not drawn), “inactive”.
Under `Cn1c(=O)n(C)c2cc(NC(=O)CCl)ccc21` stands 28.2 µM (active); under `CSc1nc(Nc2ccc(F)cc2)cc(-c2ccccc2)n1`, 22.4 µM (active); under `CCCCOCCCNC(=O)C[C@@H]1C[C@@]2(C(=O)OC)CCCCC=C2N(Cc2ccc(Cl)cc2Cl)C1=O`, 39.8 µM (active).
For `C=CCn1c(N)c(C(=O)OC(C)(C)C)c2nc3ccccc3nc21` the value was “inactive”.
As for `O=C(O)c1ccc(CP(=O)(c2ccccc2)c2ccccc2)cc1`, the Potency result was “inactive”.
For `Cc1ccc(C(=O)Nc2nc(C(N)Cc3ccc(C(F)(F)F)cc3)cs2)cc1` (stereo not drawn), the Potency was 39.8 µM (active).
Take `O=S(=O)(CCN1C=CC(C(F)(F)F)=NCC1)c1ccc(Cl)cc1Cl`: the Potency entry is “inactive”.
Under `COc1cc(/C=C/c2ccc3cccc(OC)c3n2)c(OC(C)=O)c([N+](=O)[O-])c1` stands 35.5 µM (active); under `OC(CN1CCN(C(c2ccccc2)c2ccccc2)CC1)c1ccc(Br)cc1` (stereo not drawn), “inactive”; under `Nc1ccc2nc3c(=O)n(CCc4ccccc4)c(=O)[nH]c3nc2c1`, “inactive”.
For `CC1=C(C(=O)Nc2ccc(Cl)cc2)C(c2ccc(C(F)(F)F)cc2)n2nnnc2N1` (stereo not drawn), the Potency was 28.2 µM (active).
Under `O=[N+]([O-])c1ccc(NN=Cc2ccccc2O)nc1` stands 20 µM (active); under `c1cc(SC2CCCCC2)cc(-c2nc3cnccn3c2NC2CCCCC2)c1`, “inactive”.
Take `COc1ccc2sc(-c3ccc(N(C)C)cc3)c(C#CCO)c2c1`: the Potency entry is “inactive”.
For `COc1ccc(OC)c(NC(=O)C(C)Oc2ccc(Br)cc2)c1` (stereo not drawn) the value was “inactive”; for `N#Cc1c(C(F)(F)F)cc(-c2cccs2)nc1N1CCCCC1`, “inactive”; for `CC1=CC2=NC(=O)/C(=C\c3cc(C)n(-c4ccccc4)c3C)C(=N)N2O1`, “inactive”.
Take `COc1cc(/C=C2/C(=N)N3C(SC)=NSC3=NC2=O)ccc1OC(=O)c1ccco1`: the Potency result was “inactive”.
With `CC(C)C(C)NC(=O)CSc1nnc(-c2c[nH]c3ccccc23)o1` (stereo not drawn), the Potency result was “inactive”.
For `COc1ccccc1Cc1c(-c2cccc(Cl)c2)nc2ccc(C)cn12` the value was 22.4 µM (active).
Under `Cc1cc(Br)ccc1SCC(=O)OC/C(O)=C(\C#N)c1nc2ccccc2[nH]1` stands 11.2 µM (active).
In the case of `CC(=O)c1cccc(NC(=O)c2ccccc2-c2ccccc2C(=O)O)c1`, the Potency result is “inactive”.
For the compound `Cc1cccc(NC(=O)CSc2nc3ccc(NC(=O)c4ccco4)cc3s2)c1`, the Potency was 39.8 µM (active).
For `CC(=O)Oc1cc2oc(=O)cc(C)c2cc1Cl` the value was “inactive”; for `Cc1csc(NC(=O)c2sc3nc(-c4cccs4)ccc3c2N)n1`, “inactive”; for `CCOc1ccccc1NC(=O)c1cc(SC)ccc1Cl`, “inactive”.
For the compound `CSc1cccc(NC(=S)N(CCCN2CCCC2)Cc2cccn2Cc2ccc(Cl)cc2)c1`, the Potency is 31.6 µM (active).
Consider `Cc1c(NC(=O)COC(=O)/C=C/c2cccc(F)c2)c(=O)n(-c2ccccc2)n1C`, for which the Potency entry was “inactive”.
As to `C/C=C(\C)C(=O)OC1CC(C)(C)C[C@H]2C3=CC[C@@H]4[C@@]5(C)CCC(O[C@@H]6O[C@@H](C(=O)O)[C@@H](O)C(O[C@@H]7OC[C@H](O)[C@@H](O)[C@@H]7O[C@@H]7OC(CO)C(O)[C@@H](O)[C@@H]7O)C6O[C@@H]6OC(CO)C(O)C(O)C6O)[C@@](C)(CO)[C@@H]5CC[C@]4(C)[C@]3(C)CC(O)[C@@]12CO` (stereo partly drawn), the Potency is 31.6 µM (active).
For `Cc1ccc(OCC(=O)N2CC(C)OC(C)C2)c([N+](=O)[O-])n1` (stereo not drawn) the value was “inactive”.
Turning to `COc1ccc(O)c(C(=O)c2coc(=N)c(C(=O)Nc3ccc(SC(F)F)cc3)c2)c1`, the Potency result was “inactive”.
Consider `COc1ccccc1NC(=O)N1CCN(c2ccc3nnc(-c4ccc(F)cc4)n3n2)CC1`, for which the Potency was 25.1 µM (active).
For `Cc1cccn2c(=O)c3cc(S(=O)(=O)c4ccc(F)cc4)c(=N)n(Cc4ccco4)c3nc12` the value was “inactive”; for `CN1CCC(NCCC(c2ccc(F)cc2)c2ccc(Cl)cc2)CC1` (stereo not drawn), 25.1 µM (active).
For `COc1ccc(NC(=O)CN2CCN(CC(=O)Nc3ccc(OC)cc3)CC2)cc1` the value was “inactive”; for `COc1ccc(NC(=O)CSc2nc(C)cs2)c(OC)c1`, “inactive”; for `CCOc1cc(C2C3=C(CCCC3=O)N(CCC(=O)O)C3=C2C(=O)CCC3)ccc1OS(=O)(=O)c1ccc(C)cc1`, “inactive”.
Under `Cc1ccc(NC(=S)N/N=C/c2ccc([N+](=O)[O-])s2)cc1` stands 39.8 µM (active).
For the compound `O=C(CCl)Nc1ccc(Oc2cnc3ccccc3n2)cc1`, the Potency is 20 µM (active).
Regarding `Oc1c(Cl)cc(Cl)cc1/C=N/NC(=S)NC1CC2C=CC1C2` (stereo not drawn), the Potency result was “inactive”.
For the compound `Cn1cc(C(=O)N2CCN(c3cccc(C(F)(F)F)c3)CC2)c2c3ccccc3n(C)c2c1=O`, the Potency is 31.6 µM (active).
Under `Cc1nc2c(c(C)nn2-c2ccccc2)c(C)c1C` stands “inactive”; under `CCc1c(C)c2cc(Cl)c(O)c(CN3CCCC3)c2oc1=O`, “inactive”; under `COc1ccc(-c2cc(C(F)(F)F)nc(S(=O)(=O)CCCC(=O)Nc3cccc(O)c3)n2)cc1OC`, 15 µM (active).
For `COc1ccc2ccccc2c1/C=N/Nc1cccc(C(=O)O)c1` the value was “inactive”.
Under `O=C1CCC[C@@H]2C[C@@]3(C[C@@H]4CCN1[C@H]24)Nc1cc(Cl)c(Cl)cc1N=C3NCc1ccccc1` stands 35.5 µM (active).
Take `CN1C(=O)NC(NS(=O)(=O)c2ccc(N)cc2)(C(F)(F)F)C1=O` (stereo not drawn): the Potency entry is “inactive”.
Under `Cc1cccc(N2C(=O)CC(NNc3nc4ccccc4s3)C2=O)c1` (stereo not drawn) stands “inactive”; under `CCOc1ccccc1NC(=O)CN1C(=O)COc2ccccc21`, “inactive”; under `CCCn1c(=N)c(C(=O)NCc2cccnc2)cc2c(=O)n3cc(C)ccc3nc21`, “inactive”.
`Cc1cc(NC(=O)CNCC(c2ccccc2)N(C)C)c([N+](=O)[O-])cc1C` (stereo not drawn): the Potency entry is “inactive”.
Regarding `CCNC(=O)N1CCN(S(=O)(=O)c2ccc3c(c2)OCCCO3)CC1`, the Potency result is “inactive”.
Under `Cc1ccccc1Cn1c(CN2CCC(C(=O)NCc3cccnc3)CC2)cc2ccccc21` stands 31.6 µM (active); under `C#CCOCCOCCOCCNc1nc(N2CCN(C(=O)CCCCCCCCCCNC(=O)[C@H](CCCCN)n3cc(C)nn3)CC2)nc(N2CCN(C(=O)CCCCCCCCCCNC(=O)[C@H](CO)n3cc(CCCSC)nn3)CC2)n1`, 31.6 µM (active); under `CCc1ccc2c(CN3CCc4cc(OC)c(OC)cc4C3)cc(=O)oc2c1`, “inactive”.
Under `CC[n+]1c(/C=C2\SC(c3ccccc3C)=CN2C)sc2ccccc21` stands “inactive”; under `O=C(NC1CCCC1)c1[nH]nc2ccccc12`, “inactive”; under `Clc1ccc(C2=Nn3c(nnc3-c3cc(-c4ccccc4)[nH]n3)SC2)cc1`, 35.5 µM (active).
On to `CCOC(=O)c1sc2ncnc(N3CCN(C)CC3)c2c1C`, for which the Potency result is “inactive”.
In the case of `COc1cccc(CN=C(S)Nc2cc(C)ccc2C)c1`, the Potency result was “inactive”.
Under `O=C(c1ccc(Br)cc1)c1sc(N2CCOCC2)nc1-c1ccccc1` stands “inactive”; under `O=C(OCCN1C(=O)c2cccc3c(N4CCOCC4)ccc(c23)C1=O)c1ccccc1Cl`, “inactive”.
Regarding `Clc1cccc(-c2nc(NCCCN3CCOCC3)c3ccccc3n2)c1`, the Potency result was “inactive”.
For the compound `CCCc1nc2ccc(C)cn2c1Cc1ccccc1OC`, the Potency is 39.8 µM (active).
For `CSc1nc(O)c(C(c2ccc(C)cc2)c2c(O)nc(SC)nc2O)c(O)n1` the value was “inactive”; for `CC(/C=C/C=C/c1ccccc1)=N\NC(=O)c1cccnc1`, “inactive”; for `CC(=O)Nc1ccc(NC(=O)c2cc(=O)c3ccc(C)cc3o2)cc1`, “inactive”.
On to `CCCCC[C@H](O)/C=C/C1C(=O)C=C[C@H]1C/C=C\CCCC(=O)OC` (stereo partly drawn), for which the Potency is 35.5 µM (active).
Regarding `CC(=O)Oc1ccc2cc(-c3cccnc3)c(=O)oc2c1`, the Potency entry is “inactive”.
Consider `CC(C)(C)NC(=O)C(c1ccncc1)N(C(=O)C1CSC(=O)C1)c1ccccc1` (stereo not drawn), for which the Potency result was “inactive”.
For `CC(=O)Nc1ccc(N/C=C(\C=O)c2nc3ccccc3o2)cc1` the value was “inactive”; for `C=CCNC(=S)Nc1cccc(NC(=S)NCC=C)c1`, “inactive”.
Under `COc1ccc(C2CC(c3ccc(F)cc3)n3nc(NC(=O)c4ccco4)nc3N2)cc1` (stereo not drawn) stands “inactive”; under `COc1ccc(C(=O)NNC(=O)c2ccc3ccccc3n2)cc1`, 17.8 µM (active).
With `CCOC(=O)C1=C(C)N=c2sc(=Cc3ccc(OCC(=O)O)cc3)c(=O)n2C1c1ccc(SC)cc1` (stereo not drawn), the Potency result was “inactive”.
Take `CCOC(=O)CCc1c(C)c2ccc3c(c2oc1=O)CN(CCCO)CO3`: the Potency entry was “inactive”.
